Most compounds without a hit are left out; they make up all but 1.4% or so of the library.
PKM2 act = PKM2 (human) enzyme activation; purified PKM2, Kinase-Glo ATP luminescence, activation; response scale: 0% is enzyme alone, no compound; Potency, µM (top dose mostly 57.5 µM), usual class: activators; 260,000 tested, 0.34% active; further: nearly all actives have a fitted effect of over 55% in size
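hPK-M2, >95% pure; 0.1 mM ADP / 0.5 mM PEP final; imidazole pH7.2 buffer w/ 7 mM MgCl2, 50 mM KCl; 1 h RT; Kinase-Glo lum. Intermediate enzyme activity for dual inhibitor/activator qHTS.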
TrxR1 inh-1 = rat TrxR1 inhibition; O89049; recombinant rTrxR1, NADPH fluorescence consumption, selenite substrate; Potency, µM (series often up to 114 µM), usual class: inhibitors; 390,000 tested, 1% active; AID 588453; further: nearly all actives have a fitted effect of over 65% in size
Target sequence (O89049 whole entry, looked up): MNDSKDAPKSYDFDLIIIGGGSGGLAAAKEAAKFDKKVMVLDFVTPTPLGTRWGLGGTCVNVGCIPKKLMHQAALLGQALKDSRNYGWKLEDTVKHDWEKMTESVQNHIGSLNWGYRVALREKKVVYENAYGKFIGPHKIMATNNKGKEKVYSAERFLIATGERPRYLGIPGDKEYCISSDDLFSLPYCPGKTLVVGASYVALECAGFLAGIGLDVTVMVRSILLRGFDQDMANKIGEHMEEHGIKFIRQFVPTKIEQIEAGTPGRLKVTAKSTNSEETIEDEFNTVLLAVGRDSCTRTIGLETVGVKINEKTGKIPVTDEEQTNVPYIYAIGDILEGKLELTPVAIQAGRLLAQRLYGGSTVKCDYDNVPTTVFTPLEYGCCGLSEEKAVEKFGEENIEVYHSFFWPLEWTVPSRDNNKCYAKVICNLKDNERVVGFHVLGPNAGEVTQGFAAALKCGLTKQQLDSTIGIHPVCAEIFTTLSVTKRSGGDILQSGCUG
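Rat TrxR1 (90 nM in the dispensed reagent) was pre-reduced with 400 uM NADPH for 5 min at room temperature, then incubated with compound for 15 min. After 400 uM selenite was added, NADPH fluorescence (Ex 340/Em 450 nm) was followed for 8 min.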
GLS inhibitor = blocks human kidney-isoform glutaminase activity; O94925; GLS enzymatic activity, qHTS titration; Potency, µM (doses to about 45.5 µM), actives largely listed as inhibitors; 410,000 tested, 0.21% active; AID 624170
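Compounds were pin-transferred onto hKGA, after which L-glutamine (1 mM solution) and a detection mix of glutamate oxidase, HRP and Amplex Red were added. Initial and 30 min RT fluorescence reads were collected.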
IDH1 R132H inh = human IDH1 R132H inhibition | IDH1-R132H enzyme, NADPH consumption, diaphorase/resazurin fluorescence | 390,000 tested, 0.093% active | Potency, µM (top dose mostly 76.6 µM), hits mostly inhibitors; further: nearly all actives have a fitted effect of over 65% in size
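IDH1-R132H (0.5 ug/mL dispensed) in pH 7.5 Tris buffer was preincubated 30 min with compound, then given a substrate mix of 0.016 mM NADPH and 2 mM alpha-KG for 80 min at room temperature; remaining NADPH was read by diaphorase/resazurin fluorescence.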
LDHA inh = inhibitors of human lactate dehydrogenase A; P00338; purified LDHA, NADH/diaphorase-resazurin fluorescence; active compounds read low; activity change, % (values are at about 110 or 230 µM); 480,000 tested, 0.15% active; AID 1347041; in the data active means activity change below about -30%; inconclusive means mostly about -25% to -30%
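Human LDH5 (2 nM) was incubated with 0.06 mM NADH and 0.2 mM pyruvate for 5 min at room temperature in Tris pH 7.4. Remaining NADH was coupled through diaphorase/resazurin, and resorufin fluorescence was read at 0 and 20 min.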
TrxR1 substrate = rat thioredoxin reductase 1 substrate activity. O89049. 390,000 tested, 0.01% active. Potency, µM (highest dose often 114 µM). purified TrxR1 substrate turnover, NADPH consumption readout; further: nearly all actives have a fitted effect of over 50% in size
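Rat TrxR1, dispensed at 90 nM, was prereduced with 400 uM NADPH (final) for 5 min at ~22 deg C, then incubated with compound 15 min before 400 uM selenite. A first-read NADPH fluorescence drop versus no-compound background flagged substrates.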
HepG2 viability = HepG2 cytotoxicity, 72 h ATP readout | shares compounds with TrxR1 inh-1 | HepG2 viability, ATP luminescence (CellTiter-Glo), 72 h | Potency, µM | 40 tested, 50% active | AID 2447; calls by dose curve
GR inh = inhibits human glutathione reductase in TrxR1 counterassay | shares compounds with TrxR1 inh-1 | purified GR, DTNB reduction absorbance 405 nm kinetic | activity change, negative = inhibition, % at 57.1 µM | 55 tested, under 10 active | AID 652020
TrxR1 inh-2 = blocks rat thioredoxin reductase 1 in hit validation | AID 652023 | 55 tested, 50% active | recombinant TrxR1, NADPH fluorescence consumption, selenite substrate | Potency, µM, actives largely listed as inhibitors | shares compounds with TrxR1 inh-1
TrxR1 insulin = inhibits TrxR1-driven insulin reduction | AID 652037 | Potency, µM | 55 tested, 20% active | shares compounds with TrxR1 inh-1 | TrxR1 Trx-coupled insulin reduction, NADPH absorbance 340 nm;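 active means compounds with a measured potency under 100 micromolar; inconclusive means filed, but no rule given; inactive means potency at or above that, or unmeasurable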
TrxR1 inh-3 = inhibitors of rat thioredoxin reductase 1, DTNB reduction | purified TrxR1, DTNB reduction, A412 | 55 tested, 90% active | shares compounds with TrxR1 inh-1 | Potency, µM | AID 652256;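 active means a half-inhibiting concentration could be measured and was below 100 µM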
Hits are given with their value; i = inactive; ? = inconclusive; nt = no result shown. Unless noted, the call rests on the fitted dose curve; in most records, active means well fitted curve in the direction sought with a large enough effect; inconclusive means small, poorly fitted or top-dose-only effect, or another doubt; inactive means no such curve, though single readings can be large; an effect the other way counts as inactive or inconclusive.

SMILES | PKM2 act | TrxR1 inh-1 | GLS inhibitor | IDH1 R132H inh | LDHA inh | TrxR1 substrate | GR inh | TrxR1 inh-2 | TrxR1 insulin | TrxR1 inh-3 | others
Cc1nc2ccccc2c(C)c1CC(=O)NCCc1ccccc1F | nt | nt | nt | nt | i | nt | nt | nt | nt | nt
CN1c2ccccc2N(C)C1(C)c1cccc2ccccc12 | i | 50.1µM | i | i | i | i | i | ? | i | 4.44µM
Cc1ccc2[nH]c(=O)c(CN(CCCN3CCOCC3)Cc3nnnn3C3CCCC3)cc2c1 | i | 20µM | i | i | i | i | ? | ? | 3µM | 5.35µM
COc1ccccc1C(=O)Nc1cc(C)on1 | i | i | i | i | i | i | nt | nt | nt | nt
CCOC(=O)C1CCN(C(c2ccccn2)c2c(C)[nH]c3ccccc23)CC1 (stereo not given) | i | 2.5µM | i | i | i | i | i | 1.5 | i | 0.19µM
CC(C)(C)c1cc(CN2CCN(CCO)CC2)cc(C(C)(C)C)c1O | i | 7.94µM | i | i | i | i | i | ? | i | 1.27µM
O=S(=O)(NCC(c1cccs1)S(=O)(=O)c1ccccc1)c1ccc(F)c(C(F)(F)F)c1 (stereo not given) | nt | i | i | i | i | i | nt | nt | nt | nt
COc1cc(CN2CCCCC2C(=O)Nc2ccc(Oc3ccccc3)nc2)ccc1O (stereo not given) | i | 13µM | i | i | i | i | i | ? | i | 0.14µM
O=C(COC(=O)c1cc(Br)c[nH]1)NCc1ccc(F)cc1 | nt | nt | nt | nt | i | nt | nt | nt | nt | nt
CCc1c(C(C)S(=O)(=O)c2ccccc2)[nH]c(=O)n1CC (stereo not given) | i | 1.78µM | i | i | i | i | i | 2.38 | 4µM | 0.045µM
Cc1ccc(Nc2c(-c3ccc(C)o3)nc3cnccn23)cc1 | 11.2µM | 3.98µM | i | i | i | i | i | ? | i | 1.99µM
O=C1C2C3C=CC(C3)C2C(=O)N1c1ccccc1 (stereo not given) | i | i | i | i | i | i | nt | nt | nt | nt
N#Cc1ccccc1CNc1ccc(Cl)cc1F | nt | nt | nt | nt | i | nt | nt | nt | nt | nt
CS(=O)(=O)c1ccc(C(=O)OCC(=O)N2CCOCC2)cc1[N+](=O)[O-] | nt | nt | i | nt | i | nt | nt | nt | nt | nt | HepG2 viability=i
C/C=C\C=C\C(=O)Nc1cccc(C2=NOC3(C2)C[C@@H](C(N)=O)N(C(=O)C(c2ccccc2)c2ccccc2)C3)c1 (stereo not given in full) | ? | 13µM | i | i | i | i | nt | nt | i | i

From PubChem
